Consider 28 molecules from PubChem BioAssay (Tox21).

Test [1] has as its target Nuclear receptor subfamily 1 group I member 2 (Rattus norvegicus) (UniProt Q9R1A7). Description: Rat pregnane X receptor (rPXR) activation by small molecules, qHTS assay (AID 1346983). Further: nearly all actives have a fitted effect of over 20% in size. The note with it: rPXR luciferase reporter cells, One-Glo luminescence, 24 h; max activation: hits give high values. The procedure, abridged: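 Cell-based rPXR activation assay: rPXR cells, 2,000 per well, rested 5hr at 37 C, then exposed to compounds in DMSO for 24 hr at 37 C. Luciferase activity read by One-Glo luminescence after 30 min at room temperature.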

The target of test [2] is Nuclear receptor subfamily 1 group I member 2 (Homo sapiens) (UniProt O75469). Description: CYP3A4 induction through human pregnane X receptor (PXR) by small molecules, qHTS assay (AID 1346984). Further: nearly all actives have a fitted effect of over 40% in size. The procedure, abridged:
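Steps: seed DPX-2 cells, 5 hr at 37C; pin-transfer compounds; 24 hr at 37C; add Luciferin-IPA (3uM final), 3 hr at 37C; add One-Glo, 30 min RT; read luminescence.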

Test [3] has the same target. Nature of the test: Human pregnane X receptor (PXR) activation by small molecules, qHTS assay (AID 1346985). Further: nearly all actives have a fitted effect of over 40% in size. Further: potency means the concentration at half of the fitted maximal effect. In a few lines:
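DPX-2 cells (HepG2 co-transfected with a PXR response element and a CYP3A4-promoter luciferase construct) were seeded at 2,000 per well, rested 5 hr at 37C, then exposed to DMSO-dissolved compounds for 24 hr. Activation was read as luciferase luminescence.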

The target of test [4] is Cytochrome P450 2D6 (Homo sapiens) (UniProt P10635). Description: Cytochrome P450 Family 2 Subfamily D Member 6 (CYP2D6) small molecule antagonists: luciferase reporter qHTS assay (AID 1671196). Further: nearly all actives have a fitted effect of over 50% in size. Further: potency means the concentration at half of the fitted maximal effect. The procedure, abridged:
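P450-Glo format: CYP2D6 converts a proluciferin substrate to luciferin in an NADPH-driven reaction lasting 1 h at room temperature. Light output, proportional to CYP2D6 activity, reflects interference by test chemicals.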

Test [5] concerns the target Cytochrome P450 2C19 (Homo sapiens) (UniProt P33261). Nature of the test: Cytochrome P450 Family 2 Subfamily C Member 19 (CYP2C19) small molecule antagonists: luciferase reporter qHTS assay (AID 1671197). Further: nearly all actives have a fitted effect of over 65% in size. Further: potency means the concentration at half of the fitted maximal effect. In a few lines: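 Light output is proportional to CYP2C19 activity: proluciferin substrate is converted to luciferin, then detected by a luciferin detection reagent that also stops the 1 h, 37C NADPH-driven reaction. Ketoconazole serves as positive control.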

For test [6], the target named is Cytochrome P450 2C9 (Homo sapiens) (UniProt P11712). Description: Cytochrome P450 Family 2 Subfamily C Member 9 (CYP2C9) small molecule antagonists: luciferase reporter qHTS assay (AID 1671198). Further: nearly all actives have a fitted effect of over 50% in size. Further: potency means the concentration at half of the fitted maximal effect. In a few lines: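 P450-Glo proluciferin substrate with CYP2C9 enzyme; 10 min RT preincubation, then NADPH regeneration 1 h at 37C; luciferin detection reagent 20 min RT, luminescence in relative luminescence units.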
Sequence of Cytochrome P450 2C9 (Homo sapiens) (P11712 whole entry, looked up): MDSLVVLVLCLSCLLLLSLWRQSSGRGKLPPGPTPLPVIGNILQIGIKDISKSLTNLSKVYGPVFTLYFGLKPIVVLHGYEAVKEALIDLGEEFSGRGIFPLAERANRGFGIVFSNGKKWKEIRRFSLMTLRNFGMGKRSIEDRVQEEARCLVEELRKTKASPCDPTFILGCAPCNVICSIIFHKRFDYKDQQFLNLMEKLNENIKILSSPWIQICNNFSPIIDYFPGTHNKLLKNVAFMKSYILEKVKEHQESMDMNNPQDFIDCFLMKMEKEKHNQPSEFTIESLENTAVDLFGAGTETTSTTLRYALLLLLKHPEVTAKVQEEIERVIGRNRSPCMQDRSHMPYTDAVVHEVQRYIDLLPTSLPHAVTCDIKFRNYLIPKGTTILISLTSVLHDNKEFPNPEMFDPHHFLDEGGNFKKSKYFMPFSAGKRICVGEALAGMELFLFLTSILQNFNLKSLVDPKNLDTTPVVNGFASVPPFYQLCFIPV

For test [7], the target named is Voltage-gated inwardly rectifying potassium channel KCNH2 (Homo sapiens) (UniProt Q12809). Description: Human Ether-a-go-go-Related Gene (hERG) channel small molecule antagonists: fluorescence cell-based qHTS assay (AID 1671200). Further: nearly all actives have a fitted effect of over 50% in size. Further: potency means the concentration at half of the fitted maximal effect. In a few lines: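 Read-out: thallium influx as a surrogate for potassium, tracked as fluorescence (480 nm ex/540 nm em) every second for 2 min after Stimulus Buffer addition in dye-loaded hERG-U2OS cells.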
Sequence of Voltage-gated inwardly rectifying potassium channel KCNH2 (Homo sapiens) (Q12809 whole entry, looked up): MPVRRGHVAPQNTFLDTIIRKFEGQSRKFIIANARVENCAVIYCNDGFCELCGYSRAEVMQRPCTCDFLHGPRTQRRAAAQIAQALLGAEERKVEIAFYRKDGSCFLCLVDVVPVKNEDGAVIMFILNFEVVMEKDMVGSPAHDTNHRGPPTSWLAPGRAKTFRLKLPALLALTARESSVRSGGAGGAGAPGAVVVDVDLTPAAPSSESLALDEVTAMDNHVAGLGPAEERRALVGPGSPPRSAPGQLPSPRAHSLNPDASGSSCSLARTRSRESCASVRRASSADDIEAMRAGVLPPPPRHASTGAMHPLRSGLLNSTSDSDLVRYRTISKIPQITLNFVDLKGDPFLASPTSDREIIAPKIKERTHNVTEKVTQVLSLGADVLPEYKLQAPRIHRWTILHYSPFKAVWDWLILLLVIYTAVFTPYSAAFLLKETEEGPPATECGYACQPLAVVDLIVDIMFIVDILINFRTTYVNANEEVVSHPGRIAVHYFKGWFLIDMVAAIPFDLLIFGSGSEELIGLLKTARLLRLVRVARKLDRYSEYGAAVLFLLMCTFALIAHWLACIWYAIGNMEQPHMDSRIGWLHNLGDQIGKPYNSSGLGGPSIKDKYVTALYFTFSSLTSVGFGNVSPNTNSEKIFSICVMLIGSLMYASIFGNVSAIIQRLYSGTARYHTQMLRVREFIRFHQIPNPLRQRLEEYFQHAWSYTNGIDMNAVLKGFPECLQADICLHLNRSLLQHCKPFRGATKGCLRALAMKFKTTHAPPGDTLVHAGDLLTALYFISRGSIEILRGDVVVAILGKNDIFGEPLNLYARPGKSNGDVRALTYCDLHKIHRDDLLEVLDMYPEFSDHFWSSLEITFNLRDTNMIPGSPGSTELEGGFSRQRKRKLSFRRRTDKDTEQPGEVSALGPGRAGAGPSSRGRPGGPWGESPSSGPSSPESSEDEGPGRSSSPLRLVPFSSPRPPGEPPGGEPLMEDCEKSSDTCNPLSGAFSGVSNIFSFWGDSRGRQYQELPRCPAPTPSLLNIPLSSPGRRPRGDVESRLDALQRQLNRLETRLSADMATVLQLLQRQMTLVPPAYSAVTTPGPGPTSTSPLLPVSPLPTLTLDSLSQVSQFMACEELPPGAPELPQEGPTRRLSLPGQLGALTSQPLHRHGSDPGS

Test [8] addresses Cytochrome P450 3A4 (Homo sapiens) (UniProt P08684). Description: Cytochrome P450 Family 3 Subfamily A Member 4 (CYP3A4) small molecule antagonists: luciferase reporter qHTS assay (AID 1671201). Further: series mostly up to about 120 µM; nearly all actives have a fitted effect of over 50% in size. In a few lines: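 Luminescent readout (RLU) proportional to CYP3A4 activity, from luciferin generated off a proluciferin substrate. Enzyme–substrate mix plus compound 10 min at room temp, NADPH regeneration 1 h, detection reagent 20 min.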

Results filed as inconclusive are left out. Unmarked numbers belong to inactive results. Activity calls are given as the source filed them. The call rests on the fitted dose curve; in most records, active means well fitted curve in the direction sought with a large enough effect in the repeat runs; inconclusive means weak or mixed curves; inactive means no such curve, though single readings can be large; an effect the other way counts as inactive or inconclusive.
On the % scale 0 is the no-effect control and ±100 the full control effect.

Sequence of Nuclear receptor subfamily 1 group I member 2 (Rattus norvegicus) (Q9R1A7 whole entry, looked up): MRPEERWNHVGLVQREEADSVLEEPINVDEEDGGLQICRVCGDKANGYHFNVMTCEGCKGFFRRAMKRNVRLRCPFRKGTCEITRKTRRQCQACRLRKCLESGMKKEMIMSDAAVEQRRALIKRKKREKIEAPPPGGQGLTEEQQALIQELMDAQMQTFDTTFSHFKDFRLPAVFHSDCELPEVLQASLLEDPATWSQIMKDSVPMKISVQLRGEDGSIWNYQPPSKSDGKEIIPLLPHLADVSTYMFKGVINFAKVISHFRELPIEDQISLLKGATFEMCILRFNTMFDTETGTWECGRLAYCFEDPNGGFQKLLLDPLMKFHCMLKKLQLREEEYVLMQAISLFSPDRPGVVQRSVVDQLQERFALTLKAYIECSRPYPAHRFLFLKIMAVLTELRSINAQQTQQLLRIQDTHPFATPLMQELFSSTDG
Sequence of Cytochrome P450 2C19 (Homo sapiens) (P33261 whole entry, looked up): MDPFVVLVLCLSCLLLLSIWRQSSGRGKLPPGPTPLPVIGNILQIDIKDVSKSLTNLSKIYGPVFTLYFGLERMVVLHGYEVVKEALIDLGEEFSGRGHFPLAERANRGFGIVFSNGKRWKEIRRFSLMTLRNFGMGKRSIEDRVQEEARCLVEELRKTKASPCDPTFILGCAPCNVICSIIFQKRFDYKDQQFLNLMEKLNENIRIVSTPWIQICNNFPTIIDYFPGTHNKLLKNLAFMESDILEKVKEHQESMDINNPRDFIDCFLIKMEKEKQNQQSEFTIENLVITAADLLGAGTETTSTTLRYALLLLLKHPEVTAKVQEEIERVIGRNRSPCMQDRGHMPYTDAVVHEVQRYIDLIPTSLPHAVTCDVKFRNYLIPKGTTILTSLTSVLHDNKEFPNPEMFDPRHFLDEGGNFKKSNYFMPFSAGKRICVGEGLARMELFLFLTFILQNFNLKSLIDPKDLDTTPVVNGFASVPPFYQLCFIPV
Sequence of Cytochrome P450 2D6 (Homo sapiens) (P10635 whole entry, looked up): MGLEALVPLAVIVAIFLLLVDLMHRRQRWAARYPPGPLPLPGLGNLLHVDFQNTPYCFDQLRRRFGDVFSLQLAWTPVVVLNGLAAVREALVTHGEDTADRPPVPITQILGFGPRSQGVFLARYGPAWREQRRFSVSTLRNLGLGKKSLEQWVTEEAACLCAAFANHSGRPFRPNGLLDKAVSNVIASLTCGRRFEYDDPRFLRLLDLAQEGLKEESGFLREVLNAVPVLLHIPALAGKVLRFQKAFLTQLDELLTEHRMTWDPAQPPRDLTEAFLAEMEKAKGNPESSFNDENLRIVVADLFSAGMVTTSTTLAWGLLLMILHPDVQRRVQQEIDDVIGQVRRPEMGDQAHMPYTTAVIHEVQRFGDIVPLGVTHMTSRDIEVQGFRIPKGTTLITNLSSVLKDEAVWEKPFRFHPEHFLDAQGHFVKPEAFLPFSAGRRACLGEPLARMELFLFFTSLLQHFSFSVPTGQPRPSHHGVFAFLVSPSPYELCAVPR
Sequence of Cytochrome P450 3A4 (Homo sapiens) (P08684 whole entry, looked up): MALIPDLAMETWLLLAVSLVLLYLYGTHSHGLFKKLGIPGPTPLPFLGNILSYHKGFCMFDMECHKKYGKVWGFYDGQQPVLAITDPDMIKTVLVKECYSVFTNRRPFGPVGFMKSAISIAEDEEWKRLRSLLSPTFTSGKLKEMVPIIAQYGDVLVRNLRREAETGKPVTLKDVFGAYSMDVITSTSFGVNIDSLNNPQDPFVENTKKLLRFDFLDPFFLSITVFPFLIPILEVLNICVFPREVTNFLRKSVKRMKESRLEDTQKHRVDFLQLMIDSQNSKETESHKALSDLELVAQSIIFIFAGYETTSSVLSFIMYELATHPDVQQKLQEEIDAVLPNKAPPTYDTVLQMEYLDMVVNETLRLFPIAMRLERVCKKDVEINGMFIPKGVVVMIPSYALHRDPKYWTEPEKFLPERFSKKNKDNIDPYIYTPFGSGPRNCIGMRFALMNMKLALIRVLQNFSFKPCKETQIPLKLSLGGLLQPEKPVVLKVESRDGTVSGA

With `CCc1ncnc2cc(OC)c(OC)cc12`, in test [1], the max activation was -3.13%. Also, the Potency entry in test [2] and in test [3] was “inactive” throughout.

As to `CC(C)(C)C(=O)OCC(=O)[C@H]1CC[C@H]2[C@@H]3CCC4=CC(=O)CC[C@]4(C)[C@H]3CC[C@]12C`, the max activation in test [1] is -6.33%. Moreover, the Potency result in test [2] and in test [3] was “inactive” in each case.

Regarding `CCc1cn([C@H]2C[C@H](O)[C@@H](CO)O2)c(=O)[nH]c1=O`, the max activation in test [1] was 1.52%. For the same molecule, the Potency result in test [2] and in test [3] was “inactive” in each case.

As for `CC1CCCC(C)N1NC(=O)c1ccc(Cl)c(S(N)(=O)=O)c1` (centres undefined), the max activation in test [1] is -4.09%. In addition, the Potency entry in test [2] and in test [3] was “inactive” throughout.

As for `Cc1cc(N)c2ccccc2[n+]1CCCCCCCCCC[n+]1c(C)cc(N)c2ccccc21`, in test [1], the max activation is -11.7%. Further, the Potency entry in test [2] and in test [3] was “inactive” throughout.

In the case of `C[C@@H]1O[C@@H]1P(=O)(O)O`, the max activation in test [1] is -1.9%. In addition, the Potency entry in test [2] and in test [3] was “inactive” throughout.

For `NC(=S)NS(=O)(=O)c1ccc(N)cc1`, the max activation in test [1] is -1.97%. The Potency entry in test [2] and in test [3] was “inactive” each time.

Regarding `COC(=O)C[C@](O)(CCCC(C)(C)O)C(=O)O[C@@H]1C(OC)=CC23CCCN2CCc2cc4c(cc2[C@H]13)OCO4` (some centres undefined), the max activation in test [1] was -15.5%. The Potency entry in test [2] and in test [3] was “inactive” throughout.

Regarding `CCOc1ccc(NC(=S)Nc2ccc(OCC)cc2)cc1`, the max activation in test [1] was -1.61%. Besides, the Potency entry in test [2] and in test [3] was “inactive” each time.

In the case of `O=P(O)(O)C(O)(Cn1ccnc1)P(=O)(O)O`, the max activation in test [1] was -1.82%. The Potency entry in test [2] and in test [3] was “inactive” throughout.

As to `NS(=O)(=O)c1cc(Cl)c(Cl)c(S(N)(=O)=O)c1`, in test [1], the max activation is -2.98%. The Potency result in test [2] and in test [3] was “inactive” each time.

Consider `NC(=O)[C@@H]1CCCN1C(=O)[C@H](Cc1cnc[nH]1)NC(=O)[C@@H]1CCC(=O)N1`, for which the max activation in test [1] is -0.96%. For the same molecule, the Potency entry in test [2] and in test [3] was “inactive” throughout.

Consider `COc1c(O)cc2c(c1O)[C@@H]1O[C@H](CO)[C@@H](O)[C@H](O)[C@H]1OC2=O`, for which the max activation in test [1] was -0.0644%. In addition, the Potency result in test [2] and in test [3] was “inactive” in each case.

In the case of `CN[C@H](CC(C)C)C(=O)N[C@H]1C(=O)N[C@@H](CC(N)=O)C(=O)N[C@H]2C(=O)N[C@H]3C(=O)N[C@H](C(=O)N[C@@H](C(=O)O)c4cc(O)cc(O)c4-c4cc3ccc4O)[C@H](O)c3ccc(c(Cl)c3)Oc3cc2cc(c3O[C@@H]2O[C@H](CO)[C@@H](O)[C@H](O)[C@H]2O[C@H]2C[C@](C)(N)C(O)[C@H](C)O2)Oc2ccc(cc2Cl)[C@H]1O` (some centres undefined), the max activation in test [1] is -3.51%. For the same molecule, the Potency result in test [2] and in test [3] was “inactive” in each case.

`O=C1[O][Bi][O]c2ccccc21`: the max activation in test [1] is -4.48%. Further, the Potency entry in test [2] and in test [3] was “inactive” each time.

Take `C=CC[N+]1([C@H]2C[C@H]3[C@@H]4CC[C@H]5C[C@H](O)[C@@H](N6CCOCC6)C[C@]5(C)[C@H]4CC[C@]3(C)[C@H]2OC(C)=O)CCCC1`: the max activation in test [1] is -2.81%. Moreover, the Potency result in test [2] and in test [3] was “inactive” in each case.

With `Nc1cc(Cl)c(NC2=NCCN2)c(Cl)c1`, in test [1], the max activation is -1.9%. Further, the Potency entry in test [2] and in test [3] was “inactive” throughout.

Turning to `CC1(C)S[C@@H]2[C@H](N3C(=O)C(c4ccccc4)NC3(C)C)C(=O)N2[C@H]1C(=O)O` (some centres undefined), in test [1], the max activation is -2.27%. Besides, the Potency entry in test [2] and in test [3] was “inactive” in each case.

Regarding `CO/N=C(\C(=O)N[C@@H]1C(=O)N2C(C(=O)O)=C(COC(C)=O)CS[C@H]12)c1csc(N)n1` (stereo in doubt), the max activation in test [1] is -7.73%. Also, the Potency result in test [2] and in test [3] was “inactive” throughout.

Take `C[C@H]1O[C@@H](O[C@H]2CC[C@@]3(C)[C@H](CC[C@@H]4[C@@H]3C[C@@H](O)[C@]3(C)[C@@H](C5=CC(=O)OC5)CC[C@]43O)C2)C[C@H](O)[C@@H]1O[C@H]1C[C@H](O)[C@H](O[C@H]2C[C@H](O)[C@H](O[C@@H]3O[C@H](CO)[C@@H](O)[C@H](O)[C@H]3O)[C@@H](C)O2)[C@@H](C)O1`: in test [1], the max activation was 6.34%. Moreover, the Potency result in test [2], in test [3], in test [4], in test [5], in test [6] and in test [7] was “inactive” throughout. Besides, in test [8], the Potency entry was “inactive”.

Regarding `COc1cc2c(cc1O)CCN[C@]21CS[C@@H]2c3c(OC(C)=O)c(C)c4c(c3[C@H](COC1=O)N1[C@@H]2[C@H]2c3c(cc(C)c(OC)c3O)C[C@@H]([C@@H]1O)N2C)OCO4`, the max activation in test [1] was -17.5%. The Potency result in test [2] and in test [3] was “inactive” throughout.

For `O=C(CCCN1CCN2CCCC2C1)c1ccc(F)cc1` (centres undefined), the max activation in test [1] is 1.23%. Besides, the Potency entry in test [2] and in test [3] was “inactive” each time.

Take `Cc1c(N)nc([C@H](CC(N)=O)NC[C@H](N)C(N)=O)nc1C(=O)N[C@H](C(=O)N[C@H](C)[C@@H](O)[C@H](C)C(=O)N[C@H](C(=O)NCCc1nc(-c2nc(C(=O)NCCCCN=C(N)N)cs2)cs1)[C@@H](C)O)[C@@H](O[C@@H]1O[C@@H](CO)[C@@H](O)[C@H](O)[C@@H]1O[C@H]1O[C@H](CO)[C@@H](O)[C@H](OC(N)=O)[C@@H]1O)c1cnc[nH]1`: in test [1], the max activation was -0.9%. Besides, the Potency result in test [3] is “inactive”.

Consider `Cc1cc(CC(C)CC(C)(C)C)n(O)c(=O)c1` (centres undefined) (tested in a mixture with another compound), for which the max activation in test [1] is -3.3%. Besides, the Potency in test [3] is 25.1 µM (active).

As to `CCC(C)(C)c1ccc(CC(C)CN2C[C@@H](C)O[C@@H](C)C2)cc1` (some centres undefined), the max activation in test [1] was -0.729%. For the same molecule, the Potency result in test [2] and in test [8] was “inactive” in each case. Besides, the Potency in test [4] is 6.92 µM (active); in test [5], 11 µM (active); in test [6], 27.5 µM (active); in test [7] it was 9.52 µM (active).

Turning to `O=P(O)(O)CP(=O)(O)O`, the max activation in test [1] was -0.378%. In addition, the Potency result in test [2] and in test [3] was “inactive” throughout.

With `CC1CCCCN1CCCOC(=O)c1ccccc1` (centres undefined), the max activation in test [1] was -7.12%. In addition, in test [3], the Potency result was “inactive”.

Regarding `CC(C)[N+]1(C)[C@@H]2CC[C@H]1CC(OC(=O)C(CO)c1ccccc1)C2` (some centres undefined), the max activation in test [1] is -2.6%. For the same molecule, in test [3], the Potency entry was “inactive”.
